SENP7 block = SENP7 protease inhibitors, primary screen, biochemical, luminescence, uHTS | Sentrin-specific protease 7 (Homo sapiens), Q9BQF6 | recombinant SENP7, Z-RLRGG-aminoluciferin luminescence, 40 min | inhibition, % at 5 µM | actives 1.5% (n = 330,000);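 active means inhibition above about 50% at the single test dose, limit read from the data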;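 further: plate controls were DMSO with enzyme for no effect and no enzyme buffer wells for full effect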
Target sequence (Q9BQF6 706-1050 limits assumed): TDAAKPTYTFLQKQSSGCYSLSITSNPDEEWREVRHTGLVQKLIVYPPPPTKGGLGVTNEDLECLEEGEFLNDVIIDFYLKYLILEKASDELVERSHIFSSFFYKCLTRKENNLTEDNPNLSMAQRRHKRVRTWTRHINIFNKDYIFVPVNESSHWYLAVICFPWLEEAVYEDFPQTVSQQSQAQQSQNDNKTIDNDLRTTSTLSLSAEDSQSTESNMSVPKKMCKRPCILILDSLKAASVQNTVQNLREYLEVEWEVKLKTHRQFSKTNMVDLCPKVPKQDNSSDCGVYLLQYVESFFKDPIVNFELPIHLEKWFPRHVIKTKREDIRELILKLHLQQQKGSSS
SENP8 block-1 = SENP8 protease inhibitors, primary screen, biochemical, luminescence; actives 1.2% (n = 330,000); purified SENP8, Z-RLRGG-aminoluciferin cleavage; inhibition, % at 10 µM; Sentrin-specific protease 8 (Homo sapiens), Q96LD8; in the data active means inhibition above about 50%
SENP6 inh = SENP6 protease inhibitors, primary screen, biochemical, luminescence, uHTS; Recombinant SENP6 catalytic domain, aminoluciferin luminescence; inhibition, % at 10 µM; actives 1.8% (n = 330,000); AID 2599, 2010;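 active means inhibition above about 50% at the single tested dose, limit read from the data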;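 further: plate controls were DMSO wells with enzyme for no effect and DMSO wells lacking enzyme for full effect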
HSP90 inh = HSP90 inhibitors, primary screen, cell lysate, luminescence. Heat shock protein HSP 90 (rabbit reticulocyte lysate; luciferase refolding). Rabbit reticulocyte lysate, luciferase refolding luminescence, 3 h. inhibition, % at 5.6 µM. actives 0.91% (n = 290,000). AID 1789, 2009;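 active means inhibition above the screen-wide mean plus 3 SD, computed separately per campaign, cut at about 16% in these data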;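 further: 0% = DMSO wells and 100% = 60 µM geldanamycin wells; inhibitors lower the luminescence because luciferase stays unfolded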
SENP8 block-2 = human SENP8 protease inhibitors, primary screen, biochemical, fluorescence, Nedd8 protein substrate, uHTS; recombinant SENP8; inhibition, % at 20 µM; actives 0.64% (n = 360,000); in the data active means inhibition mostly above about 40%, no sharp cut-off; inactive means mostly below about 27%
SENP8 conf = SENP8 protease inhibitors, retest, confirmation, biochemical, luminescence, single concentration | shares compounds with SENP7 block | Recombinant SENP8, Z-RLRGG-aminoluciferin luminescence, 60 min | inhibition, % at 12.5 µM | actives 40% (n = 6,200);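 active means mean inhibition across replicates above about 50%, limit read from the data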
SENP6 confirm = SENP6 protease inhibitors, confirmation, biochemical, luminescence, single concentration. shares compounds with SENP7 block. recombinant SENP6, Z-RLRGG-aminoluciferin luminescence. inhibition, % at 12.5 µM. actives 58% (n = 6,200)
SENP7 confirm = SENP7 protease inhibitors, retest, confirmation, biochemical, luminescence, single concentration. shares compounds with SENP7 block. recombinant SENP7, Z-RLRGG-aminoluciferin luminescence, 40 min. inhibition, % at 12.5 µM. actives 69% (n = 6,200). AID 488917, 2010
Casp3 SENP sel = caspase-3 protease inhibitors, confirmation, selectivity assay for SENP inhibitor project, biochemical, single concentration; shares compounds with SENP7 block; purified caspase-3, Z-DEVD-aminoluciferin luminescence, 60 min; inhibition, % at 12.5 µM; actives 60% (n = 6,200); AID 488918, 2010;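 active means mean inhibition above about 50%, limit read from the data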;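 further: plate controls were enzyme with DMSO for no effect and wells without caspase-3 for full effect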
Target sequence (P42574 28-227 limits assumed): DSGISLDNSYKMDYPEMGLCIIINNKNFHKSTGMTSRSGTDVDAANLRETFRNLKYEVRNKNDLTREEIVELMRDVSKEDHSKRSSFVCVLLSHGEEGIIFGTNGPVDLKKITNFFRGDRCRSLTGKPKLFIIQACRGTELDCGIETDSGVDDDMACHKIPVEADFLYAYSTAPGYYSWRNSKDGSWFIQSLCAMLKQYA
Luc interf = luminescence interference (SENP counter-screen); shares compounds with SENP7 block; Pre-incubated SENP8/Z-RLRGG-aminoluciferin, luciferase luminescence interference; inhibition, % at 12.5 µM; actives 39% (n = 6,200);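 active means mean inhibition above about 50% when retested at one dose, limit read from the data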;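 further: plate controls were DMSO wells with completed reaction for no effect and substrate without enzyme for full effect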
An asterisk follows results filed as active; i = inactive; nt = not tested or not shown. Most compounds without a hit are left out; they make up all but 2.8% or so of the library.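 How the source made its calls, unless noted: active means mean inhibition above about 50% in the one-dose retest (limit read from the data); inactive means the rest.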

SMILES	SENP7 block	SENP8 block-1	SENP6 inh	HSP90 inh	SENP8 block-2	SENP8 conf	SENP6 confirm	SENP7 confirm	Casp3 SENP sel	Luc interf
COc1ccc(-c2csc(Nc3ncccc3C)n2)cc1	93*	92*	100*	0	11	95*	97*	102*	87*	92*
O=C(Nc1ccc(OCc2ccccc2)cc1)c1ccccc1	67*	5	29	-2	13	5	8	8	6	-5
Cc1ccc(N(CCC#N)C(=O)COC(=O)c2cc(C)no2)cc1	3	-7	2	nt	16	nt	nt	nt	nt	nt
Nc1ccc2nc(COc3ccccc3)[nH]c2c1	8	-2	-6	2	6	nt	nt	nt	nt	nt
c1ccc(-c2nc3ccccc3[nH]2)nc1	75*	48	69*	5	-29	61*	60*	88*	90*	70*
O=C(Cc1cccs1)N=Nc1c(O)[nH]c2ccc(Br)cc12	6	5	-30	0	21	nt	nt	nt	nt	nt
COc1cccc2sc(Nc3nnc(-c4cccs4)o3)nc12	73*	84*	92*	4	-255	84*	84*	97*	83*	55*
Cc1ccc(C2=NN(S(C)(=O)=O)C(c3cccs3)C2)cc1 (stereo not given)	52*	54*	74*	0	22	68*	64*	87*	75*	67*
O=C(Nc1ccc2c(c1)oc1ccccc12)c1ccc2c(c1)OCO2	61*	10	26	-1	-17	-6	7	7	4	3
COc1ccc(C=NNC(=O)c2cc(C)oc2C)cc1O	86*	80*	79*	nt	-1	88*	85*	96*	94*	83*
O=c1oc2ccccc2cc1-c1nc2ccccc2o1	85*	72*	90*	-3	-293	54*	86*	98*	94*	28
COc1ccccc1CNC(=O)C1CCCN(S(=O)(=O)c2cccc3nsnc23)C1 (stereo not given)	10	-1	-3	3	-1	nt	nt	nt	nt	nt
O=C1C(C=NCc2ccncc2)=C(O)c2ccccc21	-9	-6	2	5	8	nt	nt	nt	nt	nt
CN(c1ccc(C(=O)NCCSC(C)(C)C)cc1)S(=O)(=O)c1ccccc1	3	7	-2	-3	6	nt	nt	nt	nt	nt
Cc1ccc(N2C(=O)c3ccccc3C2=O)cc1	-11	-3	3	-1	16	nt	nt	nt	nt	nt
CCNc1nc(NCC)nc(OCCOC(=O)COc2ccc(Cl)cc2Cl)n1	4	-7	1	-4	16	nt	nt	nt	nt	nt
O=C(O)CCN1C(=O)/C(=C/c2ccc(-c3nc4ccccc4s3)o2)SC1=S	8	-5	7	1	6	nt	nt	nt	nt	nt
Cc1ccc2oc(-c3cccc(NC(=S)NC(=O)/C=C/c4ccco4)c3)nc2c1	18	56*	57*	8	-17	-24	-8	4	16	11
O=C(N/N=C/c1ccc(OC(=O)c2cccs2)cc1)c1ccccn1	74*	13	21	5	-17	8	15	2	7	1
COc1cc2sc3cc(NCc4ccc(C)o4)ccc3c(=O)c2cc1OC	87*	81*	-23	nt	i	-9	56*	88*	80*	62*
CCCCNC(=O)COC(=O)CCC(=O)c1ccc(Cl)cc1	14	0	1	0	16	nt	nt	nt	nt	nt
Cc1csc(NC(=O)c2cc(C)oc2C)n1	59*	46	69*	-3	2	64*	63*	89*	84*	65*
CC(C)(C)CNc1cc(N2CCCC2)ccc1[N+](=O)[O-]	-1	-5	1	-2	26	nt	nt	nt	nt	nt
COc1ccc(CCC(=O)N2c3ccccc3N=C(c3ccc(C(F)(F)F)cc3)C2C(=O)NC(C)C)cc1 (stereo not given)	nt	nt	nt	nt	-112	nt	nt	nt	nt	nt
FC(F)(F)c1cccc(Cc2noc(CN3CCCCC3c3ccccn3)n2)c1 (stereo not given)	-1	1	-6	2	4	nt	nt	nt	nt	nt
SMILES	SENP7 block	SENP8 block-1	SENP6 inh	HSP90 inh	SENP8 block-2	SENP8 conf	SENP6 confirm	SENP7 confirm	Casp3 SENP sel	Luc interf
O=C1/C(=C/c2ccccc2)CCC1C1CCCC1 (stereo not given)	64*	0	73*	-1	15	4	6	22	29	23
CCc1ccc(NC(=S)Nc2cccc3cnccc23)cc1	64*	83*	92*	4	-165	10	32	11	2	4
COc1ccc(-c2coc3cc(O)c(OC)cc3c2=O)cc1	53*	39	46	nt	-495	27	27	75*	75*	56*
Cc1nc(NC(=O)c2csc3ccccc23)sc1C	77*	50*	69*	4	-4	17	73*	95*	51*	22
CNc1nnc(-c2ccncc2)s1	-3	-2	-11	2	-290	nt	nt	nt	nt	nt
COc1cccc(CNC(=O)c2c(C)nn(-c3ccccc3)c2C)c1	-9	-7	-1	-1	2	nt	nt	nt	nt	nt
COc1cc2[nH]c(=S)nc(NCc3ccc(C)cc3)c2cc1OC	-8	-11	-8	1	-18	nt	nt	nt	nt	nt
COC(=O)c1[nH]c2cccc(Cl)c2c1NC(=O)CN1CCN(CCO)CC1	101*	1	13	-1	-17	11	10	0	-4	-3
O=Nc1c(-c2c(O)[nH]c3cc(Br)ccc23)[nH]c2ccccc12	53*	8	54*	-6	20	17	36	79*	22	4
CC(=O)Nc1cccc(-c2ccnc3c2CC(C(=O)Nc2ccc(Cl)cc2)O3)c1 (stereo not given)	nt	nt	nt	nt	14	nt	nt	nt	nt	nt
COc1ccc(Br)cc1-c1noc(-c2ccncc2)n1	1	-2	4	5	21	nt	nt	nt	nt	nt
C/C(=N\Nc1cccc2cccnc12)c1ccccc1O	88*	77*	82*	-1	-6	7	18	22	25	3

Screening results: PubChem, several laboratories
